Laboratory results from PubChem BioAssay (Tox21).
Where “and” joins values, the source holds several entries; their conditions need not be identical. Identical values can stand only once. Records with an inconclusive call do not appear. A call without a number means that no potency is given here. A structure can be active in one record and inactive in another. Calls of active or inactive are those of the source. Unless noted, calls follow the shape of the dose curve; as a rule, active = well fitted curve in the direction sought with a large enough effect in the repeat runs; inconclusive = weak or mixed curves; inactive = no such curve, though single readings can be large; an effect the other way counts as inactive or inconclusive.

How the values were obtained:
[1] = molecular target: Acetylcholinesterase (Homo sapiens) (UniProt P22303); assay: Acetylcholinesterase (AChE) small molecule antagonists: colormetric cell-based qHTS assay (AID 1347395; calls by dose curve; also: nearly all actives have a fitted effect of over 30% in size)
In short: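 Endogenous AChE of human neuroblastoma SH-SY5Y cells was measured with an Ellman-type DTNB/acetylthiocholine mix. Compound pretreatment lasted 30 min at 37 C; substrate reaction ran 90 min at 37 C.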

[2] = molecular target: Acetylcholinesterase (Homo sapiens) (UniProt P22303); assay: Acetylcholinesterase (AChE) small molecule antagonists: enzyme-based qHTS assay (AID 1347397; calls by dose curve; also: nearly all actives have a fitted effect of over 55% in size); conditions: Potency: AChE enzyme activity inhibition
In short: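 First, recombinant human AChE (50 mU/mL as dispensed) received test compound or DMSO. Second, plates stood 30 min at room temperature. Third, DTNB and acetylthiocholine were added, followed by 10 min at room temperature and colorimetric detection.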

[3] = molecular target: Acetylcholinesterase (Homo sapiens) (UniProt P22303); assay: Acetylcholinesterase (AChE) small molecule antagonists: fluorescence cell-based qHTS assay (AID 1347398; calls by dose curve; also: nearly all actives have a fitted effect of over 50% in size); conditions: Potency: AChE activity
In short: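 Homogeneous quantitative HTS format. SH-SY5Y cells seeded at 2,000 per well settle overnight at 37 C. Compound pretreatment runs 30 min (37 C, 5% CO2); substrate/probe mix then reacts 40 min at RT before reading 490/520 nm.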

[4] = molecular target: Acetylcholinesterase (Homo sapiens) (UniProt P22303); assay: Acetylcholinesterase (AChE) small molecule antagonists: enzyme-based qHTS assay with human liver microsomes (AID 1347399; calls by dose curve; also: nearly all actives have a fitted effect of over 60% in size); conditions: Potency: qHTS inhibition
In short: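 Recombinant human AChE (50 mU/mL in the enzyme mix) and human liver microsomes (0.25 mg/mL final) were preincubated with compound and NADPH (0.25 mg/mL final) for 30 min at 37 C. Acetylthiocholine/DTNB was then added; thiocholine was read colorimetrically after 10 min at room temperature.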

[5] = molecular target: Cytochrome P450 2D6 (Homo sapiens) (UniProt P10635); assay: Cytochrome P450 Family 2 Subfamily D Member 6 (CYP2D6) small molecule antagonists: luciferase reporter qHTS assay (AID 1671196); also: nearly all actives have a fitted effect of over 50% in size; also: potency is read from the fitted curve at half-maximal effect
In short: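 CYP2D6 activity was followed as luminescence from its luciferin product after a 1 h NADPH-driven reaction at room temperature. Enzyme-substrate mix and compound were pre-incubated for 10 min, and the signal was read 20 min after adding detection reagent.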

[6] = molecular target: Cytochrome P450 2C19 (Homo sapiens) (UniProt P33261); assay: Cytochrome P450 Family 2 Subfamily C Member 19 (CYP2C19) small molecule antagonists: luciferase reporter qHTS assay (AID 1671197); also: nearly all actives have a fitted effect of over 65% in size; also: potency is read from the fitted curve at half-maximal effect
In short: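 P450-Glo CYP2C19 system: enzyme-substrate mix with compound 10 min at room temperature, then NADPH regeneration solution, 1 h at 37C. Proluciferin-to-luciferin conversion detected by luminescence after 20 min with detection reagent; ketoconazole as positive control.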

[7] = molecular target: Cytochrome P450 2C9 (Homo sapiens) (UniProt P11712); assay: Cytochrome P450 Family 2 Subfamily C Member 9 (CYP2C9) small molecule antagonists: luciferase reporter qHTS assay (AID 1671198); also: nearly all actives have a fitted effect of over 50% in size; also: potency is read from the fitted curve at half-maximal effect
In short: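 Enzyme-substrate mix preincubated with compound 10 min at room temperature; reaction started with NADPH regeneration solution, 1 h 37C. Luminescent luciferin product read after 20 min detection reagent.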

[8] = molecular target: Cytochrome P450 1A2 (Homo sapiens) (UniProt P05177); assay: Cytochrome P450 Family 1 Subfamily A Member 2 (CYP1A2) small molecule antagonists: luciferase reporter qHTS assay (AID 1671199); also: nearly all actives have a fitted effect of over 50% in size; also: potency is read from the fitted curve at half-maximal effect
In short: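 Luminescence from luciferin formed by CYP1A2 from a proluciferin substrate, read 20 min after detection reagent. Compound was pre-incubated 10 min with enzyme-substrate, and reaction started with NADPH regeneration solution for 1 h at room temperature; furafylline control.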

[9] = molecular target: Voltage-gated inwardly rectifying potassium channel KCNH2 (Homo sapiens) (UniProt Q12809); assay: Human Ether-a-go-go-Related Gene (hERG) channel small molecule antagonists: fluorescence cell-based qHTS assay (AID 1671200)
In short: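 Quantitative HTS in hERG-U2OS cells: thallium entry through the channel reports activity, read as continuous 480/540 nm fluorescence over 2 min after stimulus addition.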

[10] = molecular target: Cytochrome P450 3A4 (Homo sapiens) (UniProt P08684); assay: Cytochrome P450 Family 3 Subfamily A Member 4 (CYP3A4) small molecule antagonists: luciferase reporter qHTS assay (AID 1671201); also: nearly all actives have a fitted effect of over 50% in size; also: potency is read from the fitted curve at half-maximal effect
In short: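 Inhibition of CYP3A4 is measured as loss of light: the enzyme converts a proluciferin substrate to luciferin, detected luminescently. Reaction ran 1 h at room temperature with NADPH regeneration after a 10 min compound preincubation.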

Chain of Voltage-gated inwardly rectifying potassium channel KCNH2 (Homo sapiens) (Q12809 whole entry, looked up): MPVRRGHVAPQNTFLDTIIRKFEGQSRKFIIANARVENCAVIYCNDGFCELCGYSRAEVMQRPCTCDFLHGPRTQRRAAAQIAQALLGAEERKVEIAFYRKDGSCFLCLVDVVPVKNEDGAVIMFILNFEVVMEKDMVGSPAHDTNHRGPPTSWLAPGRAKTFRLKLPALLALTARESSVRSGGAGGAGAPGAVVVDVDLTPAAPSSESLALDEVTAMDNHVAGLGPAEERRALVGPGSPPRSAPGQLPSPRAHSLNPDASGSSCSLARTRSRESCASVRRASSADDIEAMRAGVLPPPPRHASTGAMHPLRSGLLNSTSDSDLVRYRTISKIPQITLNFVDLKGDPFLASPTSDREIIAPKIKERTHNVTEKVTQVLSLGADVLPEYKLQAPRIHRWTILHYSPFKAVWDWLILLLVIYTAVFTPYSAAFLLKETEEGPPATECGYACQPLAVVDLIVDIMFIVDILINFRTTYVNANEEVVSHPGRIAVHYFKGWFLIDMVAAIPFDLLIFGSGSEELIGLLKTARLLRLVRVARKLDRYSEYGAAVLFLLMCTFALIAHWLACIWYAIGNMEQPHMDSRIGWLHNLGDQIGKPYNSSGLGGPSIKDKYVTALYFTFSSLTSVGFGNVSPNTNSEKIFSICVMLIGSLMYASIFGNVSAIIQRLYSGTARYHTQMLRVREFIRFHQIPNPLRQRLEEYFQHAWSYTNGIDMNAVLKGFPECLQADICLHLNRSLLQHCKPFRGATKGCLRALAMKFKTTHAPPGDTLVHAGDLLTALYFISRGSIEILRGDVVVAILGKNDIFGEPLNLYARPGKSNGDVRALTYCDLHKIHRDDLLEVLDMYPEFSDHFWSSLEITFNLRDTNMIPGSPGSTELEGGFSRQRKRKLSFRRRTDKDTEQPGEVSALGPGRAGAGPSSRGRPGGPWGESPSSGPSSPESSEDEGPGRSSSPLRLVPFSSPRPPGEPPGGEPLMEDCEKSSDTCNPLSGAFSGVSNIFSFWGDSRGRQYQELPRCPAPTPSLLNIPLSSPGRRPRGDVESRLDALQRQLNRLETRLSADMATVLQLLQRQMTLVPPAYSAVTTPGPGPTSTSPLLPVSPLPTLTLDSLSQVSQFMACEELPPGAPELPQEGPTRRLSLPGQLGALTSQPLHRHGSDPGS
Chain of Acetylcholinesterase (Homo sapiens) (P22303 whole entry, looked up): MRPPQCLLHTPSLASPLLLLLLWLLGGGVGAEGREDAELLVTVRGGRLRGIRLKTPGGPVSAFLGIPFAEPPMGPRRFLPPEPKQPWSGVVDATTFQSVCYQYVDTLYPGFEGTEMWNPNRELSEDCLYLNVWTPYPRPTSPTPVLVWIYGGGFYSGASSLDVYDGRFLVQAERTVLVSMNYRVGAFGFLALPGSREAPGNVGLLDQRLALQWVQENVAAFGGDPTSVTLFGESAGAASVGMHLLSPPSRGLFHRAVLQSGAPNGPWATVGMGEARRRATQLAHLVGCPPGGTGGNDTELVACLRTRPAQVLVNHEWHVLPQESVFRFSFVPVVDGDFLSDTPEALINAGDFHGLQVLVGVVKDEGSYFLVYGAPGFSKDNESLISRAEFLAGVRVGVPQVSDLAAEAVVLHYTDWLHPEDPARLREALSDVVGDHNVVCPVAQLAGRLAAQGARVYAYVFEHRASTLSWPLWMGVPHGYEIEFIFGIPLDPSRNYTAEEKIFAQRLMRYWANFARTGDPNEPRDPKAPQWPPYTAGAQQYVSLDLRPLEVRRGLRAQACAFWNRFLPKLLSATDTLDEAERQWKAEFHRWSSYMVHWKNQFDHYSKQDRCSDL
Chain of Cytochrome P450 3A4 (Homo sapiens) (P08684 whole entry, looked up): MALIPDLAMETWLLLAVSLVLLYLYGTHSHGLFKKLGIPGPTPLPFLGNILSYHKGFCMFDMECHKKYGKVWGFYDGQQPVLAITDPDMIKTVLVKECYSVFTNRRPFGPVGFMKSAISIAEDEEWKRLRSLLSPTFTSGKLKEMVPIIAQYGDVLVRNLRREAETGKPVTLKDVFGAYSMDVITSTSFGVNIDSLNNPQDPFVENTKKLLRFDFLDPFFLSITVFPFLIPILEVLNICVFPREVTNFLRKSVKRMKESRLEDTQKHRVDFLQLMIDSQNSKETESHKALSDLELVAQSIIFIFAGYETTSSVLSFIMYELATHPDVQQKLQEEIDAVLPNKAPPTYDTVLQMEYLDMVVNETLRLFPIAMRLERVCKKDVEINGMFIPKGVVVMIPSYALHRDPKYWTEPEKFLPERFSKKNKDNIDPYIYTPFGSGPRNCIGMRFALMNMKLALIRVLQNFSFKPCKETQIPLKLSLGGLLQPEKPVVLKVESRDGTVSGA
Chain of Cytochrome P450 2C9 (Homo sapiens) (P11712 whole entry, looked up): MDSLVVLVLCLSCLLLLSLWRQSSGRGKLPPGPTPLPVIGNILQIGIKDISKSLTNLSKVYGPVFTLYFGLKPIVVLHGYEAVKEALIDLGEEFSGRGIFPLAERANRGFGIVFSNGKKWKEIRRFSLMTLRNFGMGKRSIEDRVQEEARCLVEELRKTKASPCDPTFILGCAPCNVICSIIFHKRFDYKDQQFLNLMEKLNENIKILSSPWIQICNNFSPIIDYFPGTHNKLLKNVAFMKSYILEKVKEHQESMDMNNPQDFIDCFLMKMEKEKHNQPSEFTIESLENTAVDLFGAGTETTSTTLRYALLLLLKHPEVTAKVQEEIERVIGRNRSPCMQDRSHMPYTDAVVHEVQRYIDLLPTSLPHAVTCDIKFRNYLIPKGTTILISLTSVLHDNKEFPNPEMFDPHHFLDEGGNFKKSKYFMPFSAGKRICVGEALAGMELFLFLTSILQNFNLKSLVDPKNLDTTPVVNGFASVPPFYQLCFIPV
Chain of Cytochrome P450 2D6 (Homo sapiens) (P10635 whole entry, looked up): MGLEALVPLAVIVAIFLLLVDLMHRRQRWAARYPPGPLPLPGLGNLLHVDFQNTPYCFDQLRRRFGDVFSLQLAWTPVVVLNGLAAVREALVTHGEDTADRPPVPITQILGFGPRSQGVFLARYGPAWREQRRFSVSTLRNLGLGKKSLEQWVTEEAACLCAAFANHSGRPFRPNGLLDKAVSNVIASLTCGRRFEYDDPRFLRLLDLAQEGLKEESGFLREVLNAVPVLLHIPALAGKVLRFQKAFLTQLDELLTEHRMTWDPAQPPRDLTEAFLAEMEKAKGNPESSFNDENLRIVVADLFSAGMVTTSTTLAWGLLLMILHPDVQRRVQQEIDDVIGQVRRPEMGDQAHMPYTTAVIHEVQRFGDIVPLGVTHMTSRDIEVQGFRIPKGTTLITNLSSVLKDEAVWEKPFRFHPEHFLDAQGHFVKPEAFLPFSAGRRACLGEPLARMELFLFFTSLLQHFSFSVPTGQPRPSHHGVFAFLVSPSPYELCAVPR
Chain of Cytochrome P450 1A2 (Homo sapiens) (P05177 whole entry, looked up): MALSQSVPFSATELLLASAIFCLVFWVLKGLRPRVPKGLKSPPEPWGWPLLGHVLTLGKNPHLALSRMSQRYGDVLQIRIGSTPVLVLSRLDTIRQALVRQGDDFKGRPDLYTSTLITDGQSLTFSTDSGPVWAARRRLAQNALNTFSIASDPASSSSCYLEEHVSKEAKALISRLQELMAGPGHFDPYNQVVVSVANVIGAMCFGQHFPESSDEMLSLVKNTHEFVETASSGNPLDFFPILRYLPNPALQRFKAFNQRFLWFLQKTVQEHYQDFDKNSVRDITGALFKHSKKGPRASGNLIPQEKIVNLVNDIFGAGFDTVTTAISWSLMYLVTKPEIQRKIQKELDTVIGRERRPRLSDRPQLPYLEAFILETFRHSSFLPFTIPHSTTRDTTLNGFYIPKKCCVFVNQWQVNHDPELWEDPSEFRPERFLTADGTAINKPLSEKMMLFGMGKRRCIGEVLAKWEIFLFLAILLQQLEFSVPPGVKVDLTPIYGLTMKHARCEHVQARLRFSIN
Chain of Cytochrome P450 2C19 (Homo sapiens) (P33261 whole entry, looked up): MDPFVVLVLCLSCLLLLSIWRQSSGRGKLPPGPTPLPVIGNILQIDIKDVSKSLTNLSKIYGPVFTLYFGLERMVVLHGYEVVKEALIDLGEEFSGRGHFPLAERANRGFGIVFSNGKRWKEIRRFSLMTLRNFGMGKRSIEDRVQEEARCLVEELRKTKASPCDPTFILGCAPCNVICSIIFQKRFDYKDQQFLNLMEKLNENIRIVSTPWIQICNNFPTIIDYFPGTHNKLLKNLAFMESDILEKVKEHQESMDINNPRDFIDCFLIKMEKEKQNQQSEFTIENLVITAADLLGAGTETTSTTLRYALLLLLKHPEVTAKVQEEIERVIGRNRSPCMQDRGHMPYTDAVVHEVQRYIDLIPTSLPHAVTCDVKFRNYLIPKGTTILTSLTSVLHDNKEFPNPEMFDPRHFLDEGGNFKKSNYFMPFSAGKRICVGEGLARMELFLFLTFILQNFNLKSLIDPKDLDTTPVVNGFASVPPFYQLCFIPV

NNC(=S)NN
Potency [1]: inactive | Potency [2]: inactive | Potency [3]: inactive | Potency [4]: inactive | Potency [5]: 65 µM (active) | Potency [6]: 32.6 µM (active) and 39.9 µM (active) | Potency [7]: 65 µM (active) | Potency [8]: 41 µM (active) and 31.7 µM (active) | Potency [9]: inactive

CCCCC(CC)COC(=O)Cl (centres undefined)
Potency [1]: inactive | Potency [2]: inactive | Potency [3]: inactive | Potency [4]: inactive | Potency [5]: inactive | Potency [6]: inactive | Potency [7]: inactive | Potency [8]: inactive | Potency [9]: inactive | Potency [10]: inactive

COC(=O)c1sccc1S(=O)(=O)NC(=O)Nc1nc(C)nc(OC)n1
Potency [1]: inactive | Potency [2]: inactive | Potency [3]: inactive | Potency [4]: inactive | Potency [5]: inactive | Potency [6]: 81.3 µM (active) | Potency [7]: inactive | Potency [8]: inactive | Potency [9]: inactive | Potency [10]: inactive

O=[N+]([O-])c1ccc(O)c([N+](=O)[O-])c1
Potency [1]: inactive | Potency [2]: inactive | Potency [3]: inactive | Potency [4]: inactive | Potency [5]: inactive | Potency [6]: inactive | Potency [7]: 63.5 µM (active) and 39.9 µM (active) | Potency [8]: inactive | Potency [9]: inactive | Potency [10]: inactive

N#CC(Br)Br
Potency [1]: inactive | Potency [2]: inactive | Potency [3]: inactive | Potency [4]: inactive | Potency [5]: 31.5 µM (active) and inactive | Potency [6]: inactive | Potency [7]: inactive | Potency [8]: inactive | Potency [9]: inactive | Potency [10]: inactive

Cc1cc(Cl)ccc1OCCCC(=O)O
Potency [1]: inactive | Potency [2]: inactive | Potency [3]: inactive | Potency [4]: inactive | Potency [5]: inactive | Potency [6]: 82.8 µM (active) and inactive | Potency [8]: inactive | Potency [9]: inactive | Potency [10]: inactive

Cc1ccccc1[N+](=O)[O-]
Potency [1]: inactive | Potency [2]: inactive | Potency [3]: inactive | Potency [4]: inactive | Potency [5]: inactive | Potency [6]: inactive | Potency [7]: inactive | Potency [8]: inactive | Potency [9]: inactive | Potency [10]: inactive

CN(C)C(=O)Nc1ccc(Cl)cc1
Potency [1]: inactive | Potency [2]: inactive | Potency [3]: inactive | Potency [4]: inactive | Potency [6]: 7.83 µM (active) | Potency [7]: inactive | Potency [8]: 3.93 µM (active) and 3.99 µM (active) | Potency [9]: inactive | Potency [10]: inactive

N#Cc1cc(Br)c(O)c(Br)c1
Potency [1]: inactive | Potency [2]: inactive | Potency [3]: inactive | Potency [4]: inactive | Potency [6]: inactive | Potency [7]: 20 µM (active) and 15.3 µM (active) | Potency [8]: inactive | Potency [9]: inactive | Potency [10]: inactive

CCCCCCCCOC(=O)c1ccccc1C(=O)OCCCCCCCC
Potency [1]: inactive | Potency [2]: inactive | Potency [3]: inactive | Potency [4]: inactive | Potency [6]: 50.1 µM (active) and inactive | Potency [7]: 14.2 µM (active) | Potency [9]: inactive

Nc1cccnc1
Potency [1]: inactive | Potency [2]: inactive | Potency [3]: inactive | Potency [5]: inactive | Potency [6]: 71 µM (active) | Potency [7]: inactive | Potency [8]: inactive | Potency [9]: inactive | Potency [10]: inactive

CCC(C)c1cc([N+](=O)[O-])cc([N+](=O)[O-])c1O (centres undefined)
Potency [1]: inactive | Potency [2]: inactive | Potency [3]: inactive | Potency [5]: inactive | Potency [6]: inactive and 79.6 µM (active) | Potency [7]: inactive | Potency [8]: inactive and 63.3 µM (active) | Potency [9]: inactive | Potency [10]: inactive

CCCCOCCOP(=O)(OCCOCCCC)OCCOCCCC
Potency [1]: inactive | Potency [2]: inactive | Potency [3]: inactive | Potency [4]: inactive | Potency [6]: 7.98 µM (active) and 8.94 µM (active) | Potency [7]: 8.95 µM (active) and 15.9 µM (active) | Potency [9]: inactive | Potency [10]: 8.95 µM (active) and 15.9 µM (active)

CCC(C)(C)c1ccc(O)cc1
Potency [1]: inactive | Potency [2]: inactive | Potency [3]: inactive | Potency [4]: inactive | Potency [6]: inactive | Potency [7]: 71.8 µM (active) and 63.3 µM (active) | Potency [8]: inactive | Potency [9]: inactive | Potency [10]: inactive

CCCCN(CC)c1c([N+](=O)[O-])cc(C(F)(F)F)cc1[N+](=O)[O-]
Potency [1]: inactive | Potency [2]: inactive | Potency [3]: inactive | Potency [4]: inactive | Potency [6]: 72.1 µM (active) and 20 µM (active) | Potency [7]: 31.7 µM (active) | Potency [8]: 22.4 µM (active) | Potency [10]: inactive

CC(C)NC(C)C
Potency [1]: inactive | Potency [2]: inactive | Potency [3]: inactive | Potency [4]: inactive | Potency [6]: inactive | Potency [7]: inactive | Potency [8]: inactive | Potency [9]: inactive | Potency [10]: inactive

O=C(NC(=O)c1c(F)cccc1F)Nc1ccc(Cl)cc1
Potency [1]: inactive | Potency [2]: inactive | Potency [3]: inactive | Potency [5]: inactive | Potency [6]: inactive | Potency [7]: inactive | Potency [8]: 35.6 µM (active) | Potency [9]: inactive | Potency [10]: inactive
